Compounds without any hit were thinned out: in the full panel of roughly 79,000, 15% have a hit. A number with no mark means an inactive call. Calls of active or inactive are those of the source. Cut-off read from the data, not from the text of the source: active = growth inhibition above about 70%; inactive = the rest.
Columns and labels:
[1] = NCI Yeast Anticancer Drug Screen. Data for the rad50 strain (AID 155);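 note: 0% = growth of vehicle-only cultures of the same strain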; details: S. cerevisiae rad50 strain growth inhibition; at 50.0 µM; hits give high values
In short: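 Readout: growth inhibition relative to vehicle-treated cultures. Compound exposure was carried out in a genetically defined yeast strain deficient in DNA damage repair.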

[2] = NCI Yeast Anticancer Drug Screen. Data for the mec2-1 strain (AID 157); details: S. cerevisiae mec2-1 strain, at 50.0 µM, hits give high values
In short: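 Test agents were screened against the mec2-1 yeast strain, with defined DNA repair or cell cycle alteration. Growth was scored as inhibition against vehicle-only controls.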

[3] = NCI Yeast Anticancer Drug Screen. Data for the sgs1 mgt1 strain (AID 161);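 note: 0% = growth of cultures given vehicle only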; details: S. cerevisiae sgs1 mgt1 strain, at 50.0 µM, hits give high values
In short: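 Test agents were incubated with a DNA-repair-mutant yeast strain. Growth was then read and compared against vehicle-treated controls.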

[4] = NCI Yeast Anticancer Drug Screen. Data for the cln2 rad14 strain (AID 165);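 note: 0% = growth equal to vehicle treated cultures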; details: S. cerevisiae cln2 rad14 strain, at 50.0 µM, hits give high values
In short: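 Growth of compound-exposed yeast (cln2 rad14 genotype) measured and expressed as inhibition relative to vehicle.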

[5] = NCI Yeast Anticancer Drug Screen. Data for the bub3 strain (AID 167); details: S. cerevisiae bub3 mutant strain, at 50.0 µM, hits give high values
In short: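 Readout: yeast growth inhibition, expressed relative to vehicle-only wells. The test organism is a mutant strain from a panel with lesions in DNA repair or checkpoint genes.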

[6] = NCI Yeast Anticancer Drug Screen. Data for the mlh1 rad18 strain (AID 175); details: S. cerevisiae mlh1 rad18 strain growth inhibition; at 50.0 µM; hits give high values
In short: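 In this whole-cell yeast screen, a strain with altered DNA damage repair is challenged with compound, and its growth is measured against matched vehicle-treated controls.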

SMILES	growth inhibition [1] [%]	growth inhibition [2] [%]	growth inhibition [3] [%]	growth inhibition [4]	growth inhibition [5] [%]	growth inhibition [6] [%]
CC1CCC2(C)OC1OC2CN (stereo not drawn)	1.15	2.85	-2.2	-0.55%	0.3	-4.65
CCOc1cc(N)nc(N)n1	13.1	-10.3	7.15	5.9%	5.65	-7.75
C=C=CON1CCCCC1	-16	14.9	-24.9	-5%	-12.7	-0.6
CC(=O)Nc1ccc(C(C#N)C(C#N)c2ccccc2)cc1 (stereo not drawn)	-1.5	8.75	-0.1	-68.3%	11.8	-2.55
COC(=O)[C@H]1C=C[C@@H](C)n2c(=O)c3cc4ccccc4cc3c(=O)n21	-21.2	-1.55	-18.9	-7.95%	-24	-18.2
CC(Br)CCl (stereo not drawn)	26.4	17.1	22.1	2.1%	14.4	39.2
Cc1cccnc1C(=O)O.[Cu+2]	-9.55	-0.45	-29.1	-45.2%	-32.8	-7.4
C(/C=N/NC1=NCCCN1)=N\NC1=NCCCN1	-3.5	-15.2	-14.6	10.9%	-33.1	-14.2
CC(C)Nc1ccc(O)cc1	-21.1	-40	-4.2	-6.3%	-10.3	-8
CCOC(=O)/C(=C/c1ccc(C#N)cc1)N(CC)CC	-3.95	-13.1	-9	24.4%	-3.9	-9.25
CCCC(C)(C)O	2.15	9.15	22.1	-21.3%	10.4	-3.65
CC(=O)OCCOCN1C(=O)CC(=O)NC1=O	-10.2	-10.6	-4.5	-5.45%	-22.3	-30.2
CCOC(=O)CC(C(C)=O)C(=O)OCC (stereo not drawn)	14.9	12.3	-3.55	-29.6%	5.6	-1.4
CC(=O)OC1CCC2(C)C(=CCC3C2CCC2(C)C3CC(Br)C2(O)C(C)=O)C1 (stereo not drawn)	41.9	24.1	15	17.7%	4.1	30.4
Cc1c(C(=O)Nc2ccc(Cl)cc2)nc(N)nc1-c1cccc(Cl)c1	-18.9	-8.85	2.3	1.1%	-3.6	-8.7
Oc1ccccc1-c1cc(-c2ccccc2)nc(NCCCCCCNc2nc(-c3ccccc3)cc(-c3ccccc3O)n2)n1	9.85	3.9	-12.1	-24.2%	-6.4	11.2
Nc1nc(=O)n(CCCCCCc2ccccc2)cc1-c1ccc(Cl)c(Cl)c1	-4.75	-8.95	8	83.7% (active)	3.65	0.45
Cc1ccc2cccc(OC(=O)Nc3cc(Cl)c(Cl)cc3Cl)c2n1	-5.7	-17.8	4.5	-4.8%	-14.2	3.9
CC(=O)OCCOCNC(=S)N/N=C(\C)c1cccs1	10.3	-13.6	4.8	34.1%	4.3	-8.95

SMILES	growth inhibition [1] [%]	growth inhibition [2] [%]	growth inhibition [3] [%]	growth inhibition [4]	growth inhibition [5] [%]	growth inhibition [6] [%]
Nc1ccc2c(c1)C(=O)c1ccccc1C2=O	4.4	-1.55	-12.9	6.55%	8.95	-0.55
CC1OC(OC23C(=O)CC(C)(O)CC2(O)C=CC2=C3C(=O)c3ccc(C4CC(OC5CCC(OC6CC(O)C(O)C(C)O6)C(C)O5)C(O)C(C)O4)c(O)c3C2=O)CCC1O (stereo not drawn)	1.4	-7.95	5.75	-0.5%	-0.25	18.1
Cc1cc2ccccc2nc1-c1ccncc1	3.45	-3.15	-7.35	-44.6%	-6.75	1.2
CCCCC1C(=O)N=C2C=CC=CN2C1=O (stereo not drawn)	-2.15	-16.9	-5.75	3.5%	-24.2	-7.4
COc1ccc(C(=O)c2cccc(C(=O)c3ccc(OC)cc3)c2)cc1	-13.1	-19.4	-3.5	-0.9%	-13.5	-4.15
CCC1=C/C(=N/O)C(C)=CC1(C)C(Cl)(Cl)Cl (stereo not drawn)	25.7	7.65	10	17.2%	17.9	48.5
Cc1n[nH]c(=S)n1C	-25.2	-6.05	-4.25	-23.2%	8.55	12.8
CC(C)=CC(=O)C/C(=N\NC(N)=S)C(=O)Nc1ccc(Cl)cc1	-7.4	-27.5	5.55	9.45%	5.1	-1.3
CNC(=S)c1ccc(Cl)cc1	12.3	-20.6	-15.1	-29.8%	-2.05	11.3
Cn1c(=O)c2[nH]c(C(=O)O)nc2n(C)c1=O	17.4	-2.35	5.7	9.35%	-8.3	9.85
CCOP(=O)(Cc1ccc(CP(=O)(OCC)OCC)n1C)OCC	-6.15	-7.5	-13.7	17.4%	-4.7	15.1
CC[C@]12CCCN3CCc4c(n(c5ccccc45)C(=O)C1)[C@@H]32	-25.9	-23.2	-49.1	29.4%	-25.6	31.1
CC(=O)c1ccc(I)cc1	5.15	-11.7	24.6	13.8%	14.1	18.1
O=C(O)CN(CC(=O)O)CC(=O)O	-9.7	-23.6	-34.4	-11.8%	-17.1	32.1
COc1ccc(C2S/C(=C\c3ccccc3)C(=O)N2NC(=O)Cc2ccccc2)cc1 (stereo not drawn)	-12.8	-54.2	-7.5	-69.7%	-18.6	-12
O=C(NC(=O)C(F)(F)F)Nc1cccc(C(F)(F)F)c1	15.6	1.1	-14.1	-4.85%	-8.25	2.9
O=C(O)/C=C\C(Cl)(Cl)Cl	-6.35	-6.6	-6.7	4.15%	-41	-13.4
C=CCOC1OC(CO)C(O)C(O)C1O (stereo not drawn)	9.8	38	29.2	11.5%	7.3	9.35
N#CCCN(CCC#N)c1ccc(/C=C2\N=C(COc3ccc(Cl)cc3Cl)OC2=O)cc1	-12.9	-10	-14.8	0.7%	6.8	-4.3
